Assay [1] addresses Mitogen-activated protein kinase 3 (Homo sapiens) (UniProt P27361). The conditions noted are these: at 1 µM.
The target in assay [2] is SRSF protein kinase 3 (Homo sapiens) (UniProt Q9UPE1). The conditions noted are these: at 0.1 µM.
Assay [3] has the same target. The settings on record: at 1 µM.
The target in assay [4] is Mitogen-activated protein kinase 14 (Homo sapiens) (UniProt Q16539). The conditions noted are these: at 0.1 µM.
The target is the same in assay [5]. The conditions noted are these: at 1 µM.
Assay [6] has as its target Mitogen-activated protein kinase 11 (Homo sapiens) (UniProt Q15759). The conditions noted are these: at 0.1 µM.
Assay [7] shares this target. The settings on record: at 1 µM.
Assay [8] addresses T1, Mitogen-activated protein kinase 13 (Homo sapiens) (UniProt O15264).
T1 sequence (whole entry): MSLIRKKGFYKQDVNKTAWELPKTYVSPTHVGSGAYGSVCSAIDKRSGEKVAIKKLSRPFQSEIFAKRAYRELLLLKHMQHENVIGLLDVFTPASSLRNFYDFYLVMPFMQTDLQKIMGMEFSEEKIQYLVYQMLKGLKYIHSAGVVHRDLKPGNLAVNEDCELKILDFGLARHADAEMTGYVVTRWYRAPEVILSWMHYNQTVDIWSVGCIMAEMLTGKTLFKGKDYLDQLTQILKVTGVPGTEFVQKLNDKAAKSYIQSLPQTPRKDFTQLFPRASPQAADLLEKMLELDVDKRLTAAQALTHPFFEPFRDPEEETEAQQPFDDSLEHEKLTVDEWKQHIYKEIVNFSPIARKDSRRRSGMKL
The conditions noted are these: at 0.1 µM.

Assay [9] addresses T1, Mitogen-activated protein kinase 13 (Homo sapiens). The settings on record: at 1 µM.
Assay [10] concerns the target T2, Mitogen-activated protein kinase 12 (Homo sapiens) (UniProt P53778).
T2 sequence (whole entry): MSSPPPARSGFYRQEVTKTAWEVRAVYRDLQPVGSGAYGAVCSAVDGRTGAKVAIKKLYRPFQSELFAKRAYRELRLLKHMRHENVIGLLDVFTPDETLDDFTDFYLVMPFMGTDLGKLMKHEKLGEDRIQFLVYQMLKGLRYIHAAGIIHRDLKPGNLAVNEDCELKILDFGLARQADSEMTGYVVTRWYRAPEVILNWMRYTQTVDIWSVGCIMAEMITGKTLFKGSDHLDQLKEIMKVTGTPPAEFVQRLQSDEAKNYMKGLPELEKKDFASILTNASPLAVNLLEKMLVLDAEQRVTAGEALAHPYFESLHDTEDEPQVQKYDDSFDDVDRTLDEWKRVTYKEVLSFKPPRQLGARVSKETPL
The settings on record: at 0.1 µM.

The target of assay [11] is T2, Mitogen-activated protein kinase 12 (Homo sapiens). The settings on record: at 1 µM.
Assay [12] deals with SRSF protein kinase 1 (Homo sapiens) (UniProt Q96SB4). The settings on record: at 0.1 µM.
SRSF protein kinase 1 (Homo sapiens), sequence (Q96SB4 whole entry): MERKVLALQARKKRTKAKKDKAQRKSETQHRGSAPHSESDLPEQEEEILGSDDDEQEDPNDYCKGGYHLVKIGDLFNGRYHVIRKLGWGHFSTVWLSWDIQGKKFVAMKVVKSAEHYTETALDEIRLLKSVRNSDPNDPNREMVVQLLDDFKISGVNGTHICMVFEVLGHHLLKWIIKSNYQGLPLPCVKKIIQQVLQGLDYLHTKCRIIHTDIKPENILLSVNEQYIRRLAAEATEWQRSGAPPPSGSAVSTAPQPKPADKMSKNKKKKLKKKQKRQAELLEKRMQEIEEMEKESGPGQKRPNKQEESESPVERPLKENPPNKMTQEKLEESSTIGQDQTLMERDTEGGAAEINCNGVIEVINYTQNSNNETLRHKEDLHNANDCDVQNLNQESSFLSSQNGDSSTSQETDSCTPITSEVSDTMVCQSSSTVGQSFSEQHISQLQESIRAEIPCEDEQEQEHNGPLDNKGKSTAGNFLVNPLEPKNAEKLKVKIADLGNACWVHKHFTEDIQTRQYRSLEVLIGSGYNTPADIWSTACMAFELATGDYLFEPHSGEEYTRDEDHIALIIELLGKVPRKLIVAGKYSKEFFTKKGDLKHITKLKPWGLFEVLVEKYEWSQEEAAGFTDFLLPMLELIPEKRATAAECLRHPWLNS
Assay [13] shares this target. The conditions noted are these: at 1 µM.
The target in assay [14] is Phosphatidylinositol 4,5-bisphosphate 3-kinase catalytic subunit alpha isoform (Homo sapiens) (UniProt P42336). The conditions noted are these: at 0.1 µM.
Phosphatidylinositol 4,5-bisphosphate 3-kinase catalytic subunit alpha isoform (Homo sapiens), sequence (P42336 whole entry, canonical isoform): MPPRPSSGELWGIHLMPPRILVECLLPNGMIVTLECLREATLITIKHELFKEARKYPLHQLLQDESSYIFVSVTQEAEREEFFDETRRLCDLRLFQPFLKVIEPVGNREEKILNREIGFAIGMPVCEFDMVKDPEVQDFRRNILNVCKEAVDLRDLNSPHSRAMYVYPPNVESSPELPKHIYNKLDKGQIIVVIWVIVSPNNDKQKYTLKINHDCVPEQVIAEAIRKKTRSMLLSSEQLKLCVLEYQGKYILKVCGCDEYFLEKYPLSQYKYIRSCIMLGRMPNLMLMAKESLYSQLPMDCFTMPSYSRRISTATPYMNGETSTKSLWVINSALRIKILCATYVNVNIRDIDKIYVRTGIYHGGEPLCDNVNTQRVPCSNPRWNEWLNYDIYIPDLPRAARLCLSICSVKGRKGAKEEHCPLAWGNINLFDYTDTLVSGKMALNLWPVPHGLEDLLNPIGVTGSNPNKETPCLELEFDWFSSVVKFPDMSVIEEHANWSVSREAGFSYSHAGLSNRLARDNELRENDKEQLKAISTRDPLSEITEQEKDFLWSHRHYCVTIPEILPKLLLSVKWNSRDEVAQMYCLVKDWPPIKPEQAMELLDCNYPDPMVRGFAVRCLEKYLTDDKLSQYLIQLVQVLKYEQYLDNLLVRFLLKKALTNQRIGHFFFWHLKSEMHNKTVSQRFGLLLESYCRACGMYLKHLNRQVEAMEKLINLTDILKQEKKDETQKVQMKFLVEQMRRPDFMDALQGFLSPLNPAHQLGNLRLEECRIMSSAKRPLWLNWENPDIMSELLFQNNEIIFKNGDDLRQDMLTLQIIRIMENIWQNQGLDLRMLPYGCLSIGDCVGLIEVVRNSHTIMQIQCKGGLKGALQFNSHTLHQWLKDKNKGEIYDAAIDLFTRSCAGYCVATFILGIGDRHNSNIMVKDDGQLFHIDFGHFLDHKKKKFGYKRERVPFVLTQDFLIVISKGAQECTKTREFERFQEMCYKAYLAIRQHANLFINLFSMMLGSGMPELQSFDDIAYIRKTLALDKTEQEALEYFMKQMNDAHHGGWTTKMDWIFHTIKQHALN
For assay [15] the target is unchanged. The settings on record: at 1 µM.
The target of assay [16] is T3, Phosphatidylinositol 4,5-bisphosphate 3-kinase catalytic subunit delta isoform (Homo sapiens) (UniProt O00329).
T3 sequence (whole entry): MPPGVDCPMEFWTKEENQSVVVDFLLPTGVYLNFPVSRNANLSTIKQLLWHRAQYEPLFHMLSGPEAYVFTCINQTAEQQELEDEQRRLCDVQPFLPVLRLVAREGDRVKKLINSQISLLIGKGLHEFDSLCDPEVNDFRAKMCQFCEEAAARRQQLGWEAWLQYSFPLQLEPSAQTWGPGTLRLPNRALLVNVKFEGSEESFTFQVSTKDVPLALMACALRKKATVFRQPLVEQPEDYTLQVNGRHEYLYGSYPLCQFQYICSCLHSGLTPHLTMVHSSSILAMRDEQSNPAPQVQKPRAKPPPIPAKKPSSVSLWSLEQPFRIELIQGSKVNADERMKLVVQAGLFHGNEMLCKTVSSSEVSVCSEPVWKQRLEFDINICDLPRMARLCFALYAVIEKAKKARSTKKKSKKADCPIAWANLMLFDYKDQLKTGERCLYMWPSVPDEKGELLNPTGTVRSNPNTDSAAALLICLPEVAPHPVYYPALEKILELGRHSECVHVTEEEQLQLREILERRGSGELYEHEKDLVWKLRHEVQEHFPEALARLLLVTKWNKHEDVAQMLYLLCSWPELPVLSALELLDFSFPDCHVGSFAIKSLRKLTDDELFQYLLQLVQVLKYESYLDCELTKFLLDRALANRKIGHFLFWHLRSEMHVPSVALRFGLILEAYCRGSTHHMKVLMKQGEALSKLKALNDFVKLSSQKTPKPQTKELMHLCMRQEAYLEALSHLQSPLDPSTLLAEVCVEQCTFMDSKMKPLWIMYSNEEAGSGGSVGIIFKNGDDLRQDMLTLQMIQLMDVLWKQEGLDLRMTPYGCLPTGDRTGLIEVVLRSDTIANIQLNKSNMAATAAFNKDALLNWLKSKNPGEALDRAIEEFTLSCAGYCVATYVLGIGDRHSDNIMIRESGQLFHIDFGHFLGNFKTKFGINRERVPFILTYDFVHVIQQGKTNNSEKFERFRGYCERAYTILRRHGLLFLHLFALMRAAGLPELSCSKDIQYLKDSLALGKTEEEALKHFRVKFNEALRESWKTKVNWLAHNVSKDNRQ
The settings on record: at 0.1 µM.

In assay [17] the target is T3, Phosphatidylinositol 4,5-bisphosphate 3-kinase catalytic subunit delta isoform (Homo sapiens). The conditions noted are these: at 1 µM.
The target of assay [18] is Phosphatidylinositol 4-kinase beta (Homo sapiens) (UniProt Q9UBF8). The settings on record: at 0.1 µM.
Phosphatidylinositol 4-kinase beta (Homo sapiens), sequence (Q9UBF8 2-816 limits assumed): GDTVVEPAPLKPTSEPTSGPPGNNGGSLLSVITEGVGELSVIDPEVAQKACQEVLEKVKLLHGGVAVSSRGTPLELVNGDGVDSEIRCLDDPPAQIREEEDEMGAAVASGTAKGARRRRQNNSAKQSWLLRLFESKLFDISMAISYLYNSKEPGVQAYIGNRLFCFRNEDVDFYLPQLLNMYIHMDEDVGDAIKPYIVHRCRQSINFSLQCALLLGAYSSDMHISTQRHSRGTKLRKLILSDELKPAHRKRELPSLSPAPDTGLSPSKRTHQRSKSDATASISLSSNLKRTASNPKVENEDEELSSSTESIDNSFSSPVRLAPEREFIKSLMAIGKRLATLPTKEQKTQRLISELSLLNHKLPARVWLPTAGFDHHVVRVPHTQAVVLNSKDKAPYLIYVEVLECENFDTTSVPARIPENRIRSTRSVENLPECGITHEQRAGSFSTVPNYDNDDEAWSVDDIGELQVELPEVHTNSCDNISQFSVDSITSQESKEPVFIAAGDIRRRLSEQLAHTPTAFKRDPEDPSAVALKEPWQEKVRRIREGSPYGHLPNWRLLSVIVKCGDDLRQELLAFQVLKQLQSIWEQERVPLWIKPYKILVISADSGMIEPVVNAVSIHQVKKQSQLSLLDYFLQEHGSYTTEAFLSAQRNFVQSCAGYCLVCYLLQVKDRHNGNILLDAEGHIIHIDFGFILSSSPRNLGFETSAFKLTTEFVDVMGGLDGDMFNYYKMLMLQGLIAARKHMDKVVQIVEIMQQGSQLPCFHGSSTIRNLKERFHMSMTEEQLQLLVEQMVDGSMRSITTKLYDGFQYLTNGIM
For assay [19] the target is unchanged. The conditions noted are these: at 1 µM.
Assay [20] concerns the target Sphingosine kinase 1 (Homo sapiens) (UniProt Q9NYA1). The conditions noted are these: at 0.1 µM.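 Also: mean percent inhibition of SPHK1 activity, measured within the GSK PKIS screening panel.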

The inhibition is the drop in the measured response relative to a control, in per cent.

Sphingosine kinase 1 (Homo sapiens), sequence (Q9NYA1 whole entry): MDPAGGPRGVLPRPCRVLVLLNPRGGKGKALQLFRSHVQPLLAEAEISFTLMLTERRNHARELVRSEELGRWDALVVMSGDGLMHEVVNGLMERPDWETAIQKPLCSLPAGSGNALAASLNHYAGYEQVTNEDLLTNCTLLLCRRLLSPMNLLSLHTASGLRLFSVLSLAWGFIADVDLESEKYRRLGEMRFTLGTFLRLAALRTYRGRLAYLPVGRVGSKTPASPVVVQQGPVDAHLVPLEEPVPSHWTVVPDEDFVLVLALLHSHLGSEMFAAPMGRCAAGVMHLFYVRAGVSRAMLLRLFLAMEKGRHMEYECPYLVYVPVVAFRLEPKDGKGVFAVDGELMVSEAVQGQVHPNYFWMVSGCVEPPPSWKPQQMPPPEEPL
Mitogen-activated protein kinase 3 (Homo sapiens), sequence (P27361 whole entry): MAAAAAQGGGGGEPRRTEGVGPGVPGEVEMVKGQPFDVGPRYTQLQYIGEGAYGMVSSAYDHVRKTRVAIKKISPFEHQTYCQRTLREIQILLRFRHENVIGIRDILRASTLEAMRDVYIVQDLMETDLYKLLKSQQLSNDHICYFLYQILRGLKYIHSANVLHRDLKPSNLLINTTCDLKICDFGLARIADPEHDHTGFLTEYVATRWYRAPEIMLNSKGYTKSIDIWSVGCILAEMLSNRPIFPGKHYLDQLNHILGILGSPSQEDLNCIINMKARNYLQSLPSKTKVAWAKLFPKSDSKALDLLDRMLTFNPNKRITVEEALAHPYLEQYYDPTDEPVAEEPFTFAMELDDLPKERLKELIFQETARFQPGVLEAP
Mitogen-activated protein kinase 11 (Homo sapiens), sequence (Q15759 whole entry): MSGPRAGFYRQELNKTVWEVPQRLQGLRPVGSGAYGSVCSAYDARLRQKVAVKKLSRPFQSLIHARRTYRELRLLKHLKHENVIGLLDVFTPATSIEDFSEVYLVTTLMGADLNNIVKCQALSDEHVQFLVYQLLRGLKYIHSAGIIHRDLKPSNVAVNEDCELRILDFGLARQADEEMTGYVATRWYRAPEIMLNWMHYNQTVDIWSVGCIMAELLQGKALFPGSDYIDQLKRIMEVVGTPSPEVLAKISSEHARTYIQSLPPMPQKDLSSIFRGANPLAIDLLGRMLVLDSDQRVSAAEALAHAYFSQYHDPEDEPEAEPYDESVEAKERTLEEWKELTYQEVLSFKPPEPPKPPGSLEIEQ
Mitogen-activated protein kinase 14 (Homo sapiens), sequence (Q16539 whole entry): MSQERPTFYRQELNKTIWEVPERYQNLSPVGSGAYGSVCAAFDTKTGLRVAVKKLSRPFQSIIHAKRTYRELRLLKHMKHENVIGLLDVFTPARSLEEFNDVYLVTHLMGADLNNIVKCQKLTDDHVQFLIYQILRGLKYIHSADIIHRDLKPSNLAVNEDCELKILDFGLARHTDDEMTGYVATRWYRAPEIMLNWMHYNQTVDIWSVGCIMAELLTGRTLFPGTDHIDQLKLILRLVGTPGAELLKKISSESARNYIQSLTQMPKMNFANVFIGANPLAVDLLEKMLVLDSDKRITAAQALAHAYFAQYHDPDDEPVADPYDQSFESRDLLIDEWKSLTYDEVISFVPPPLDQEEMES
SRSF protein kinase 3 (Homo sapiens), sequence (Q9UPE1 whole entry): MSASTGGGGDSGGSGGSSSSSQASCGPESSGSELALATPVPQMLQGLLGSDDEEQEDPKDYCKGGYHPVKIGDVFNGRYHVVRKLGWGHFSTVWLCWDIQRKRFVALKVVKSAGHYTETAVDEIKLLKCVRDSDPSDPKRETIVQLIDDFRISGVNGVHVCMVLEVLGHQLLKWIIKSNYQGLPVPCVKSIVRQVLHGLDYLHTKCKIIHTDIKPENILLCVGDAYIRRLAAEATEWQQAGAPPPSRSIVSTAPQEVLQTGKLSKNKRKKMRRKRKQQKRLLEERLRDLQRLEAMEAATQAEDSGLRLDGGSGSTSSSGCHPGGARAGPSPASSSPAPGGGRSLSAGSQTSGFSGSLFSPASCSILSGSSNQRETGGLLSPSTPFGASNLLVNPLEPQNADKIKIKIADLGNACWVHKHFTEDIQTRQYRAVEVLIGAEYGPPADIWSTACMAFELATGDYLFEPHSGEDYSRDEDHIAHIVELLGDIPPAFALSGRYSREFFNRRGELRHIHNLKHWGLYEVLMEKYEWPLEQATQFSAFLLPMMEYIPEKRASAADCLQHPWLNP

`CNC(=O)c1cncc(/C=C/c2ccccc2Cl)c1`: the inhibition in assay [1] is 2.18%; in [2] it was -0.92%; in assay [3], 2.45%; in assay [4], -6.55%; in assay [5], -0.16%; in assay [6], 2.14%. In addition, the inhibition was 2.01% in [7]; 1.17% in assay [8]; -0.14% in assay [9]; -1.75% in assay [10]; -0.18% in assay [11]; 0.65% in assay [12]. For the same compound, the inhibition in assay [13] was determined as 3.33%; in [14], 1.22%; in assay [15], 1.59%; in [16] it was 0.5%; in assay [17] it was 0.38%; in [18], 3.54%. Besides, the inhibition in [19] is 1.28%; in [20] it was 0.48%.
Regarding `CNC(=O)c1cc(-c2ccc(F)cc2)cc(-c2ccc(S(=O)(=O)N3CCCC3)cc2)c1N`, the inhibition in [1] is 1.92%; in [2], -1.6%; in assay [3] it was -0.52%; in assay [4], 4.95%; in [5], 4.5%; in [6] it was 1.39%. In addition, the inhibition is 3.19% in assay [7]; 3.39% in assay [8]; 2.91% in assay [9]; 2.77% in [10]; 2.47% in [11]; -2.58% in assay [12]. For the same compound, the inhibition in [13] was -1.56%; in [14], 2.34%; in assay [15], 1.39%; in assay [16], 0.79%; in assay [17], 1.11%; in assay [18], -2.09%. The inhibition in [19] is 1.93%; in assay [20] it was -0.85%.
Take `COC(=O)Nc1nc2ccc(Oc3ccc(NC(=O)Nc4cccc(Cl)c4)cc3)cc2[nH]1`: the inhibition in assay [1] was -0.19%; in [2], -1.41%; in [3] it was 1.25%; in [4], 7.99%; in assay [5], 12%; in [6] it was 3.94%. The inhibition is 8.82% in [7]; 0.49% in assay [8]; -0.38% in [9]; 0.03% in [10]; 0.02% in assay [11]; -2.58% in assay [12]. The inhibition in assay [13] is -2.98%; in [14], -0.11%; in assay [15], 4.1%; in assay [16] it was -0.7%; in [17] it was 3.93%; in assay [18] it was 3.19%. In addition, the inhibition in assay [19] was -4.1%; in [20], 1.12%.
As for `COc1ccc2[nH]c3c4[nH]c5ccc(OC)cc5c4c4c(c3c2c1)C(=O)NC4=O`, the inhibition in assay [1] was 6.91%; in assay [2], 1.23%; in assay [3], 18.3%; in [4], 4.65%; in [5], 10.8%; in assay [6], 3.15%. Besides, the inhibition is 7.66% in assay [7]; 0.8% in assay [8]; 2.74% in [9]; 4.16% in assay [10]; 1.03% in assay [11]; -1% in [12]. Moreover, the inhibition in [13] is 6.5%; in assay [14] it was 6.77%; in assay [15], 14.6%; in assay [16], 4.48%; in [17] it was 10.1%; in assay [18] it was -1.55%. Moreover, the inhibition in assay [19] is -0.12%; in assay [20], -3.65%.
For the compound `[O-][S+]1CCN(Cc2ccc(-c3ccc4ncnc(Nc5ccc(OCc6cccc(F)c6)c(Cl)c5)c4c3)o2)CC1`, the inhibition in assay [1] is 4.13%; in assay [2] it was -2.3%; in assay [3], -1%; in [4] it was 15.9%; in assay [5] it was 14.9%; in [6], 7.73%. Also, the inhibition in assay [7] is 6.99%; in assay [8] it was 4.67%; in [9], 3%; in assay [10] it was 3.02%; in assay [11], 4.04%; in assay [12], -1.9%. The inhibition in assay [13] was -2.12%; in [14], 5.72%; in assay [15], 6.58%; in [16], 2.17%; in assay [17], 6.89%; in assay [18], 0.59%. The inhibition is -7.5% in assay [19] and -0.15% in assay [20].
Regarding `CCN(CC)S(=O)(=O)c1ccc(OC)c(Nc2ncc(-c3ccccc3)o2)c1`, the inhibition in assay [1] was determined as 4.26%; in [2], 0.09%; in assay [3], 0.88%; in assay [4], 1.78%; in assay [5] it was 1.27%; in assay [6], 3.74%. The inhibition is 4.45% in [7]; -0.22% in assay [8]; -0.16% in assay [9]; -2.06% in assay [10]; 0.41% in assay [11]; 1.34% in assay [12]. Also, the inhibition in [13] was 2.14%; in [14], -0.56%; in [15], -2.02%; in assay [16] it was -0.81%; in assay [17], -1.28%; in assay [18] it was 1.63%. Besides, the values for the inhibition in assay [19] and in assay [20] were 0.66% and 0.47%, respectively.
As to `Nc1nc(-c2cccc(Cl)c2)c(-c2ccc3ncccc3n2)s1`, the inhibition in [1] was 2.62%; in assay [2], -1.86%; in assay [3], 0.63%; in assay [4] it was 8.73%; in assay [5], 50%; in [6] it was 5.89%. Also, the inhibition came out at 19.1% in assay [7]; 3.72% in [8]; 5.27% in [9]; 8.76% in assay [10]; 3.06% in assay [11]; 0.23% in assay [12]. The inhibition amounted to 2.87% in [13]; 4.68% in assay [14]; 8.41% in [15]; 2.57% in assay [16]; 6.4% in assay [17]; 0.45% in assay [18]. The inhibition was -3.79% in assay [19] and -1.31% in assay [20].

Values taken from ChEMBL document CHEMBL1961873, “Compounds: GSK PKIS; Assays: Nanosyn kinase panel” (2012).
